Screening data: PubChem, National Center for Advancing Translational Sciences (NCATS)
This is a sample that favours compounds with a hit; in the whole collection about 5.5% have one here.
Sfp PPTase inh – qHTS Assay for Inhibitors of Bacillus subtilis Sfp phosphopantetheinyl transferase (PPTase) | 4'-phosphopantetheinyl transferase ffp (Bacillus subtilis), Q9F4F7 | Biochemical Sfp PPTase activity, qHTS | Potency, µM, actives largely listed as inhibitors | 3.5% of 310,000 active | AID 1490, 2009;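 also: the enzyme is Sfp with the accession as filed and its product quenches rhodamine fluorescence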
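With Hepes-Na pH 7.6 buffer containing 10 mM MgCl2, Sfp (15 nM) modified BHQ-2-YbbR (12.5 uM) using rhodamine-CoA (5 uM). Two reads 30 minutes apart at 525/598 nm yielded each well's rate.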
Giardia kill – Small Molecules that selectively kill Giardia lamblia: qHTS; AID 540267, 2011; 0.15% of 340,000 active; activity change, % at 7.66 µM, hits read low; Giardia lamblia trophozoite viability; in the data active = activity change below about -80%; inconclusive = between about -30% and that limit;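 also: parasites exposed to compound for two days anaerobically before the ATP read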
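Each well holds 100 Giardia trophozoites and compound. After two days (48 hrs) at 37 deg C in anaerobic conditions, ATP is quantified by luminescence.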
ELG1 repair inh – qHTS screen for small molecules that inhibit ELG1-dependent DNA repair in human embryonic kidney (HEK293T) cells expressing luciferase-tagged ELG1. 2.3% of 330,000 active. HEK293T ELG1-luciferase reporter, luminescence, 16 h; DNA damage induced by 5-fluorouridine. Potency, µM (top dose mostly 46.1 µM), usual class: inhibitors. AID 504467, 2011; also: nearly all actives have a fitted effect of over 55% in size
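Reporter activity after DNA damage by 5-fluorouridine is monitored. Compound-treated cells incubate 16 hr at 37 °C, then ONE-Glo is added for 30 min before luminescence reading.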
Coupling enz – qHTS Assay for Inhibitors of Fructose-1,6-bisphosphate Aldolase from Giardia Lamblia: Coupling assay counterscreen; coupling enzyme system counterscreen, AmpLite Red fluorescence; activity change, negative = inhibition, % at 58.2 µM, hits read low; 0.67% of 290,000 active; in the data active = activity change below about -30%
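Activity here indicates interference with the coupling reaction, not aldolase inhibition. Compounds at 57.5 uM final met coupling enzymes for 10 min at RT; substrate and AmpLite Red detection followed, with a 525/598 nm fluorescence read after 20 min.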
A number is an active result; 0 = inactive; ? = inconclusive; - = no result shown; ! = not confirmed by another sample. Unless noted, calls follow the shape of the dose curve; as a rule, active = well fitted curve in the direction sought with a large enough effect; inconclusive = small, poorly fitted or top-dose-only effect, or another doubt; inactive = no such curve, though single readings can be large; an effect the other way counts as inactive or inconclusive.

SMILES | Sfp PPTase inh | Giardia kill | ELG1 repair inh | Coupling enz
c1csc(Cc2nn3c(-c4ccncc4)nnc3s2)c1 | ? | 0 | 10µM | 0
O=C(N/N=C/c1ccc(-c2ccccc2[N+](=O)[O-])o1)c1cncc(Br)c1 | ? | 0 | ? | 0
CC(C)(C)n1ncc2c(=O)n(Cc3ccc(Cl)c(Cl)c3)cnc21 | 0 | 0 | ? | 0
O=C(Cn1nc(-c2ccco2)ccc1=O)Nc1cc(Cl)ccc1Cl | 44.7µM | 0 | 0 | 0
Cc1csc(SCC(=O)c2c(N)n(CC(C)C)c(=O)n(C)c2=O)n1 | 0 | 0 | 18µM | 0
COc1ccc(Cl)cc1NC(=O)c1nnn(CC(=O)Nc2ccc(C)c(C)c2)c1N | 0 | 0 | ? | 0
COc1ccc(NC(=O)c2cc([N+](=O)[O-])ccc2NC(=O)CNCc2ccccn2)c(OC)c1 | 45µM | 0 | 0 | 0
Cc1ccc(S(=O)(=O)Nc2nc(C)c(C(=O)Nc3ccccc3)s2)cc1 | 0 | 0 | 0 | 0
O=C(/C=C/c1ccco1)Nc1cccnc1Cl | 50.1µM | 0 | ? | 0
CCOC(=O)/C(=C\C=C1/Sc2cc(OCC)c(OCC)cc2N1CC)C(C)=O | 0 | 0 | 16.4µM | 0
CCOC(=O)C1CCCN(C(c2ccccn2)c2c(C)[nH]c3ccccc23)C1 (stereo not given) | 45µM | 0 | 0 | 0
O=C(O)CCN=CC1=C(O)CC(c2ccccc2)CC1=O (stereo not given) | 0 | 0 | 0 | 0
CCOc1ccc(/C=C2\SC(=S)N(C(C(=O)O)c3ccccc3)C2=O)cc1OC (stereo not given) | 56µM | 0 | 0 | 0
O=C(COC(=O)c1ccc(F)cc1Cl)NC(=O)NC1CCCC1 | - | 0 | 0 | -
CC(NC(=O)CSc1nc(C2CC2)n(-c2ccccc2)n1)c1ccco1 (stereo not given) | - | 0 | 0 | -
O=C(CSc1nc(=O)n(CCCN2CCOCC2)c2c1CCC2)Nc1cccc(F)c1 | - | 0 | 0 | -
Cc1ccnc(SCc2cc(=O)c(OC(=O)c3ccc(Cl)c([N+](=O)[O-])c3)co2)n1 | 0 | 0 | 20.6µM | 0
COc1ccc2oc(=O)c(C(=O)Nc3ccccc3O)cc2c1 | 0 | 0 | ? | 0
O=C(Nc1ccc(N2CCN(C(=O)c3cccs3)CC2)c(Cl)c1)c1cccnc1 | ? | 0 | 6.51µM | 0
O=[N+]([O-])c1ccc(N/N=C/c2ccc(O)c(O)c2O)c(S(=O)(=O)N2CCOCC2)c1 | 7.1µM | 0 | 0 | -59
CS(=O)(=O)Nc1ccc(C2=NN(C(=O)c3ccco3)C(c3ccco3)C2)cc1 (stereo not given) | 0 | 0 | ? | -
NS(=O)(=O)c1ccc(Nc2nc(-c3ccc4ccccc4c3)cs2)cc1 | 0 | 0 | 0 | 0
C/C=C/OC(=O)NC(c1ccccc1)[C@]1(C(C)=O)CCOC1=O (stereo not given in full) | 0 | - | - | 0
CCCc1cc(C(=O)OC)c(NC(=O)CCCC(=O)O)s1 | 0 | 0 | 0 | 0
c1ccc2c(c1)ncn2Cc1nnc2sc(-c3ccncc3)nn12 | 16µM | 0 | ? | 0
SMILES | Sfp PPTase inh | Giardia kill | ELG1 repair inh | Coupling enz
CCOC(=O)c1ccc(-n2c(CN3CCC(C(N)=O)CC3)nc3ccc([N+](=O)[O-])cc3c2=O)cc1 | 22.4µM | 0 | 0 | 0
CCOc1cc(C2C(C#N)=C(N)Oc3n[nH]c(-c4ccncc4)c32)cc([N+](=O)[O-])c1O (stereo not given) | 79.4µM | 0 | ? | 0
Cc1ccc(S(=O)(=O)N(C)C)cc1NC(=O)C(C)N(C)CCOc1ccc(Cl)cc1 (stereo not given) | 0 | 0 | ? | 0
COc1ccc(-n2cnnc2SCC(=O)c2ccc(S(=O)(=O)N3CCOCC3)cc2)cc1 | 56.2µM | 0 | 0 | 0
O=C(O)/C=C/C(=O)Nc1ccc(NC(=O)c2ccccc2)c(Cl)c1 | 56.2µM | 0 | ? | 0
CCOC(=O)c1c(NC(=O)C(C)N2CCN(C(=O)c3ccco3)CC2)sc2c1CCCC2 (stereo not given) | 0 | 0 | 7.3µM | 0
COc1ccc(/C=N/n2c(-c3cc(C)[nH]n3)n[nH]c2=S)cc1OC | 56µM | 0 | 0 | 0
NC(=S)Nc1cc(Cl)cc(Cl)c1 | 0 | 0 | 0 | 0
COCCN(Cc1ccccc1)C(=O)Cc1ccc(OC)c(S(=O)(=O)N2CCOCC2)c1 | - | 0 | ? | -
COc1ccc(/C(O)=C2/C(=O)C(=O)N(CCN3CCOCC3)C2c2ccccn2)cc1OC (stereo not given) | 50µM | 0 | ? | 0
COc1cccc(/C=C/C(=O)OCC(=O)Nc2ccc(S(=O)(=O)N3CCCC3)cc2)c1 | 79µM | 0 | 0 | 0
O=c1cc(-c2ccccc2Cl)oc2ccc([N+](=O)[O-])c(O)c12 | 0 | 0 | 0 | 0
CCOC(=O)Nc1sc(C(=O)N(CC)CC)c(C)c1C(=O)OCC | 0 | 0 | 0 | 0
COc1ccc(OCC(=O)Nc2ccc(N3CCN(C(=O)c4ccccc4)CC3)c(Cl)c2)cc1 | 0 | 0 | 11.6µM | -
CO[C@@H]1COC(=O)C/C=C\[C@H](C)[C@H](OC)COC(=O)[C@H]2CCCN2C(=O)C/C=C\[C@H]1C | 0 | - | - | 0
COCCN1C(=NCCCOC(C)C)N[C@@H](c2ccccc2)C(C(=O)OC)=C1C | 0 | 0 | 0 | 0
Cc1cccc2cc(CN(Cc3ccco3)C(c3nnnn3CCc3ccccc3)C(C)C)c(=O)[nH]c12 (stereo not given) | ? | 0 | 9.2µM | 0
COC(=O)c1ccc(CNC(=O)c2ccc(OCC(=O)N3CCOCC3)c(OC)c2)cc1 | - | 0 | 0 | -
O=C(c1cnc(N2CCN(c3ccccn3)CC2)c2ccccc12)N1CCN(c2cccc(Cl)c2)CC1 | 0 | 0 | 4.6µM | 0
O=C1NC(=S)S/C1=C\c1ccc(SCc2ccccc2)o1 | ? | 0 | 0 | 0
COC(=O)[C@@]1(Cc2ccc(OC)cc2)[C@H]2c3cc(C(=O)N(C)C)n(Cc4nc5ccccc5[nH]4)c3C[C@H]2CN1C(=O)c1ccccc1 | 0 | - | - | 0
CO[C@H]1C[C@@H]2CC[C@@H](C)[C@@](O)(O2)C(=O)C(=O)N2CCCC[C@H]2C(=O)O[C@H]([C@H](C)C[C@@H]2CC[C@@H](O)[C@H](OC)C2)CC(=O)[C@H](C)/C=C(\C)[C@@H](O)[C@@H](OC)C(=O)[C@H](C)C[C@H](C)/C=C/C=C/C=C/1C | 0 | - | - | -
C=CCC(C)(O)c1ccsc1 (stereo not given) | 0 | - | - | 0
Cc1cccc(NC(=O)CNC(=O)COC(=O)C2CC2C)c1C (stereo not given) | - | 0 | 0 | -
CCCn1c(-c2ccc(F)cc2)nc2c(NCC(C)(C)CN(C)C)nc(C)nc21 | 0 | - | - | 0
SMILES | Sfp PPTase inh | Giardia kill | ELG1 repair inh | Coupling enz
Cn1cccc1/C=N/NC(=O)c1ccccn1 | 79.4µM | 0 | ? | 0
CCOc1ccc(NC(=O)c2ccccn2)cc1 | 0 | -93 | ? | 0
O=C(CN1CCc2ccccc2C1)c1cccs1 | 56µM | 0 | ? | 0
Cc1ccc(SCC(=O)Nc2ccccc2N2CCOCC2)cc1 | 0 | 0 | 0 | -
Cc1ccc(C2/C(=C(/O)c3cnn(-c4ccccc4)c3C)C(=O)C(=O)N2CCN2CCOCC2)o1 (stereo not given) | 50µM | 0 | ? | 0
COc1cccc([C@H]2Oc3ccc(OC)cc3/C(=N\O[C@@H]3O[C@H](COC(C)=O)[C@H](OC(C)=O)[C@H](OC(C)=O)[C@H]3OC(C)=O)[C@@H]2O)c1 | 0 | - | - | 0
